The target in assay [1] is Oxysterols receptor LXR-alpha (Homo sapiens) (UniProt Q13133). Put plainly: ATG_LXRa_TRANS: Attagene TRANS-FACTORIAL HepG2 Assay for human Liver X Receptor alpha (LXRa) (AID 2282980). As to conditions: HepG2 Attagene TRANS reporter, LXRa transactivation. In short, it runs like this: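 Chemical-induced reporter mRNA measured by RT-PCR with fluorescent labelling and capillary electrophoresis after 24 h dosing of transiently transfected HepG2 cells expressing exogenous NR-Gal4 chimeras; increases scored against DMSO baseline.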

Assay [2] addresses Hepatocyte nuclear factor 4-alpha (Homo sapiens) (UniProt P41235). The assay can be described thus: ATG_HNF4a_TRANS: Attagene TRANS-FACTORIAL HepG2 Assay for human Hepatocyte Nuclear Factor 4 alpha (HNF4a) (AID 2282982). As to conditions: HepG2 HNF4a transactivation reporter, mRNA readout. In a few lines: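 Using HepG2 liver cells transfected with GAL4-UAS reporter units, chemical-induced mRNA increases were assessed after 24 hours. Fluorescent RT-PCR fragments were separated by capillary electrophoresis and compared with DMSO negative controls.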

The nature of assay [3]: ATG_M_32_TRANS: Attagene TRANS-FACTORIAL HepG2 Assay for M32 Transcription Factor (Internal Marker) (AID 2282984).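 For outcome: transcript level of a background control reporter unit measured by RT-PCR and capillary electrophoresis.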 As to conditions: HepG2 Attagene TRANS M32 internal marker reporter. In a few lines: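 Fluorescence-detected mRNA induction, HepG2 liver cells, 24 h after dosing. Multiple GAL4-UAS reporter units introduced by transient transfection; background-control endpoint analysed for gain of signal against DMSO.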

Assay [4] has as its target Nuclear receptor subfamily 4 group A member 2 (Homo sapiens) (UniProt P43354). The assay can be described thus: ATG_NURR1_TRANS: Attagene TRANS-FACTORIAL HepG2 Assay for human Nuclear Receptor Related Protein 1 (NURR1) (AID 2282985). As to conditions: HepG2 Attagene TRANS reporter, mRNA readout. In short, it runs like this: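 Chimeric NR-Gal4 proteins were expressed in human HepG2 cells bearing GAL4-UAS reporter units, and induced reporter mRNA was quantified 24 h post-dosing by RT-PCR and capillary electrophoresis.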

In assay [5] the target is Transcriptional activator Myb (Homo sapiens) (UniProt P10242). Put plainly: ATG_Myb_CIS: Attagene CIS-FACTORIAL HepG2 Assay for human Myeloblastosis (Myb) Proto-Oncogene Transcription Factor (AID 2282986; active = hit-call score of the fitted dose curve at least 0.9, where 1 is the maximum; inactive = score below 0.9). The conditions noted are these: HepG2 Attagene CIS-FACTORIAL Myb reporter transcription; actives raise or lower the signal. In a few lines: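 Steps: transfect HepG2 with cis-regulated reporter units; dose with chemical for 24 h; isolate RNA, reverse-transcribe, PCR-amplify and FAM-label reporter sequences; digest with HpaI; resolve by capillary electrophoresis. Activity fitted in both directions relative to DMSO.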

The target in assay [6] is Nuclear respiratory factor 1 (Homo sapiens) (UniProt Q16656). The assay can be described thus: ATG_NRF1_CIS: Attagene CIS-FACTORIAL HepG2 Assay for human Nuclear Respiratory Factor 1 (NRF1) Orphan Gene (AID 2282987; active = hit-call score of the fitted dose curve at least 0.9, where 1 is the maximum; inactive = score below 0.9). The conditions noted are these: HepG2 NRF1 cis-element reporter, Attagene multiplex; actives raise or lower the signal. In a few lines:
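Fluorescence intensity of labelled reporter cDNA fragments, resolved by capillary electrophoresis, served as readout for NRF1 cis-element activity. Transiently transfected HepG2 cells were dosed for 24 hours; activity in either direction was fitted against DMSO negative control.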

The target of assay [7] is Bile acid receptor (Homo sapiens) (UniProt Q96RI1). Put plainly: ATG_FXR_TRANS: Attagene TRANS-FACTORIAL HepG2 Assay for Farnesoid X Receptor (FXR) (AID 2282979).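 Note: hits raise reporter mRNA above DMSO so AC50 marks FXR activation.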 The conditions noted are these: HepG2 Attagene TRANS FXR-GAL4 reporter transcription. In short, it runs like this: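 Reporter transcripts from transfected HepG2 cells were measured 24 h after dosing, using RT-PCR with capillary electrophoresis of 6-FAM-labelled fragments. The read-out reflects activity of exogenous FXR-Gal4 chimera on GAL4-UAS units, with induction relative to DMSO.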

Assay [8] addresses Oxysterols receptor LXR-beta (Homo sapiens) (UniProt P55055). Put plainly: ATG_LXRb_TRANS: Attagene TRANS-FACTORIAL HepG2 Assay for human Liver X Receptor beta (LXRb) (AID 2282981). As to conditions: HepG2 Attagene TRANS GAL4-LXRb reporter, mRNA. In short, it runs like this: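 Liver-derived HepG2 cells transfected with Gal4-responsive reporters were dosed for 24 h. Activation was scored as rise in reporter mRNA, by RT-PCR and capillary electrophoresis, above DMSO baseline.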

Assay [9] can be described thus: ATG_M_06_TRANS: Attagene TRANS-FACTORIAL HepG2 Assay for M06 Transcription Factor (Internal Marker) (AID 2282983).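 Note: reporter transcript level by RT-PCR then capillary electrophoresis fluorescence.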 The conditions noted are these: HepG2 Attagene TRANS M06 internal marker reporter. In a few lines:
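Background-control reporter readout: after 24 h chemical exposure of transiently transfected HepG2 (GAL4-UAS reporter units), mRNA quantified by RT-PCR with fluorescent labeling and capillary electrophoresis. Gain-of-signal fitting against DMSO baseline.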

Records with an inconclusive call do not appear. The source made the active and inactive calls. Rule for the calls, unless noted: active = hit-call score of the fitted dose curve at least 0.9, where 1 is the maximum; inconclusive = response in the unintended direction; inactive = score below 0.9.

Data on 28 compounds can be found in PubChem BioAssay (EPA / NIEHS).

For orientation: AC50 means the concentration giving half of the maximal activity seen.

Sequence of Oxysterols receptor LXR-beta (Homo sapiens) (P55055 whole entry, looked up, the tested form may be a part): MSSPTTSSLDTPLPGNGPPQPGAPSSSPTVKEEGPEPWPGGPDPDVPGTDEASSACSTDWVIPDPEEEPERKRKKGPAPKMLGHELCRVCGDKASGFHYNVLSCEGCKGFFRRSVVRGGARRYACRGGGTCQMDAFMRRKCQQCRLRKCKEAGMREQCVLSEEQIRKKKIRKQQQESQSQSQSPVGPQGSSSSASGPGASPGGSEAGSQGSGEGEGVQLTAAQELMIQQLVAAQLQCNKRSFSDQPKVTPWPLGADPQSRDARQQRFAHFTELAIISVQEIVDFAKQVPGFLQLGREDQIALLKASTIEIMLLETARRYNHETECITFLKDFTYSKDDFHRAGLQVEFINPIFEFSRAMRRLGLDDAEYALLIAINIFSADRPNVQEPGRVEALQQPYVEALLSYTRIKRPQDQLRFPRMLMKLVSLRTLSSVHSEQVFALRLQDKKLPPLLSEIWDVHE
Sequence of Nuclear respiratory factor 1 (Homo sapiens) (Q16656 whole entry, looked up, the tested form may be a part): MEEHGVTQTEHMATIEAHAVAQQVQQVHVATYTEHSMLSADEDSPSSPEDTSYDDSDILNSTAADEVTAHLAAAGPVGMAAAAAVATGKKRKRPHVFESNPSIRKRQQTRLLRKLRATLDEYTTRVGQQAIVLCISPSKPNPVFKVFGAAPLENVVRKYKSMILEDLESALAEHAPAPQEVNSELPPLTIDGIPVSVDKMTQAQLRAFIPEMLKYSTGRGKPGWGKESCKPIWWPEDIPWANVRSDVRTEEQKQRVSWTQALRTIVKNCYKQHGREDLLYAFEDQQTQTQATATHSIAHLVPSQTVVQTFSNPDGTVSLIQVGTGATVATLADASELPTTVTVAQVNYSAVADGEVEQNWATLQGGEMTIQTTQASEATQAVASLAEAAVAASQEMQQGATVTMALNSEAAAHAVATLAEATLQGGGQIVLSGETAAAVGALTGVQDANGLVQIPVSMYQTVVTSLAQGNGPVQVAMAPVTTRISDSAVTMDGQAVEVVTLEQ
Sequence of Nuclear receptor subfamily 4 group A member 2 (Homo sapiens) (P43354 whole entry, looked up, the tested form may be a part): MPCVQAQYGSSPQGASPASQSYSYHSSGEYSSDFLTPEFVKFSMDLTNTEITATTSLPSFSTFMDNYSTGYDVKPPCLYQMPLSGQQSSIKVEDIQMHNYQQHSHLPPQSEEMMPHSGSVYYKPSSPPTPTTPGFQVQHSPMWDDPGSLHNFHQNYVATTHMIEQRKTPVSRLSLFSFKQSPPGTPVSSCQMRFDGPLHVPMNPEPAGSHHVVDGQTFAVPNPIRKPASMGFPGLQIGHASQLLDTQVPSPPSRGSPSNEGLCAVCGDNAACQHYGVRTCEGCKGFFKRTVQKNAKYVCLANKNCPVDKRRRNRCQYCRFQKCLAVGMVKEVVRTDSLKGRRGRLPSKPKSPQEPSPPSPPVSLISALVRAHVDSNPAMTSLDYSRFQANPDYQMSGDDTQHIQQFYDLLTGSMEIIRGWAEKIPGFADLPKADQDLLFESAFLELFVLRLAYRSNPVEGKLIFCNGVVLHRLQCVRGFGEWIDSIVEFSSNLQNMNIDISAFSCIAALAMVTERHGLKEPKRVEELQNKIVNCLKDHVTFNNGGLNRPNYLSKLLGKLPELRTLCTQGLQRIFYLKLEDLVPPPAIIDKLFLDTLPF
Sequence of Transcriptional activator Myb (Homo sapiens) (P10242 whole entry, looked up): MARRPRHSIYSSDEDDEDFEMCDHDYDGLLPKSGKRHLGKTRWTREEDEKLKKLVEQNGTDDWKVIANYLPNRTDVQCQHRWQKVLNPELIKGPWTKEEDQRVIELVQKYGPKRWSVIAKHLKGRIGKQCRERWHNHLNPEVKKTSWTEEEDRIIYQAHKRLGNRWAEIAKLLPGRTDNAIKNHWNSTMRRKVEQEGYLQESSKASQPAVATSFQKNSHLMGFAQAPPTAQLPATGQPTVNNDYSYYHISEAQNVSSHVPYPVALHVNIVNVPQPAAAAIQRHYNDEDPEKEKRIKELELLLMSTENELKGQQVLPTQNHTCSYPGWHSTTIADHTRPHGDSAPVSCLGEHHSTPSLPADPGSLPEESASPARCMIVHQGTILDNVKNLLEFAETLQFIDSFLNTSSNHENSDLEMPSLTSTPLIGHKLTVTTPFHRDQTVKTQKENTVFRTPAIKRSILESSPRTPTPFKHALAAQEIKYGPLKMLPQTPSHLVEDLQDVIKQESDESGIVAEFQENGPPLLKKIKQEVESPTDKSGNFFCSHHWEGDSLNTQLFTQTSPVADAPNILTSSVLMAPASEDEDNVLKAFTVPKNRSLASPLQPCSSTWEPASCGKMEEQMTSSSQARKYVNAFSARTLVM
Sequence of Oxysterols receptor LXR-alpha (Homo sapiens) (Q13133 whole entry, looked up, the tested form may be a part): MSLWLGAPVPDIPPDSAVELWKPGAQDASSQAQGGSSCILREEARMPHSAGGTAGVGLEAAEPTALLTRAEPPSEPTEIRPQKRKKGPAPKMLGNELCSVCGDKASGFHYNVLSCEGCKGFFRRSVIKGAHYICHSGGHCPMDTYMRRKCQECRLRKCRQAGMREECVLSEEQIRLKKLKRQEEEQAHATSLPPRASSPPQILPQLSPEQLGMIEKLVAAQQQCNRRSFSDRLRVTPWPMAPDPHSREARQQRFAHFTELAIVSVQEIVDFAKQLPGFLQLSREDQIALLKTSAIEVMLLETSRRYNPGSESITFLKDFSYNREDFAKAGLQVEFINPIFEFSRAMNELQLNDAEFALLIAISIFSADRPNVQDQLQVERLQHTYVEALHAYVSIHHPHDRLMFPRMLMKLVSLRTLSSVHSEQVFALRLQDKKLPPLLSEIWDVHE
Sequence of Hepatocyte nuclear factor 4-alpha (Homo sapiens) (P41235 whole entry, looked up, the tested form may be a part): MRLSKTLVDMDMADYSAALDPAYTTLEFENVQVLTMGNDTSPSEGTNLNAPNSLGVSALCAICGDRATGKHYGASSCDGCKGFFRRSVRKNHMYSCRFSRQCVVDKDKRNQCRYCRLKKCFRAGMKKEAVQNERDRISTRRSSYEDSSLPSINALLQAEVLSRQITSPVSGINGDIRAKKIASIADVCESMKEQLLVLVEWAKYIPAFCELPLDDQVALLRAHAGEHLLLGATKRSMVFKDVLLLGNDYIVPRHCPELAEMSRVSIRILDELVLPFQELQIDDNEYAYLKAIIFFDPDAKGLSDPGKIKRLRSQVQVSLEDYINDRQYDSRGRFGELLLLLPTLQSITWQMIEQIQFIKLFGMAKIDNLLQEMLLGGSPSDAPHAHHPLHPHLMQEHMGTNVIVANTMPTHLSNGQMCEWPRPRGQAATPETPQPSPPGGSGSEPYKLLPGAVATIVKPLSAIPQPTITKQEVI
Sequence of Bile acid receptor (Homo sapiens) (Q96RI1 whole entry, looked up, the tested form may be a part): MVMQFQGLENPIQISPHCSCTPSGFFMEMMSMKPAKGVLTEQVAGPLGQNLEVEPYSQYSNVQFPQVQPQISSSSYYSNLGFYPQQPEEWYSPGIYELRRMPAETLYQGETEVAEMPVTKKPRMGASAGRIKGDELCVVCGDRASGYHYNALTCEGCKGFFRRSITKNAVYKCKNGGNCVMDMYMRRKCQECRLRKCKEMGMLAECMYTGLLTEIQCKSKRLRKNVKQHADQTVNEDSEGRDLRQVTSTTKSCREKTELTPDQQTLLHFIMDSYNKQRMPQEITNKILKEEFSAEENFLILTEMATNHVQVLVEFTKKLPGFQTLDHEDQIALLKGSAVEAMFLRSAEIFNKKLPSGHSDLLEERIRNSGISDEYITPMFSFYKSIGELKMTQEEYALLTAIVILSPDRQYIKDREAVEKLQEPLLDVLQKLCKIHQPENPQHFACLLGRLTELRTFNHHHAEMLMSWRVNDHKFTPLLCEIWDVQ

As to `S=C(NC1CCCCC1)NC1CCCCC1`, the compound was classed as inactive in assay [1], in assay [2], in assay [3], in assay [4], in assay [5] and in assay [6].
`C=CC(=O)NC(C)(C)CS(=O)(=O)O`: the compound was classed as inactive in assay [1], in assay [2], in assay [3], in [5] and in [6].
As to `O=C(/C=C/C=C/c1ccc2c(c1)OCO2)N1CCCCC1`, the outcome in [7], in [3], in assay [4] and in assay [6] was inactive.
As to `CCCCCCCCCCCCCCCC[n+]1ccccc1`, the compound was called inactive in [1], in assay [8], in [9], in assay [3] and in [5]. The values for the AC50 in assay [2] and in assay [6] were 19.8 µM (active) and 14.7 µM (active), respectively.
For `CC1=CC[C@H](C(C)C)C=C1`, the result in assay [1], in assay [8], in assay [2], in [3], in assay [4] and in [5] was inactive. Also, the compound was called inactive in assay [6].
Take `CC=C1CC2C=CC1C2` (centres undefined): the outcome in assay [1], in assay [8], in assay [3], in [5] and in [6] was inactive.
With `COc1ccc(C(Cl)=C(c2ccc(OC)cc2)c2ccc(OC)cc2)cc1`, the compound was classed as inactive in [1], in assay [8], in assay [2], in assay [9], in assay [3] and in assay [5]. The result in assay [6] was inactive.
With `COC(=O)c1ccc2cc(C(=O)OC)ccc2c1`, the compound was called inactive in assay [1], in assay [8], in [2], in assay [9], in assay [3] and in assay [4]. In addition, the call in [5] and in [6] was inactive.
As to `CO[Si](OC)(OC)c1ccccc1`, the call in assay [1], in assay [2], in assay [3], in assay [5] and in assay [6] was inactive.
On to `COCCCOCCCOC`, for which the result in assay [1], in [8], in assay [2], in assay [3], in assay [5] and in assay [6] was inactive.
Regarding `COC=O`, the compound was called inactive in assay [1], in assay [9], in [3], in assay [5] and in [6].
For `[Cl][In]([Cl])[Cl]`, the result in [1], in assay [9], in assay [4], in assay [5] and in [6] was inactive.
In the case of `COc1cc(C)ccc1C(C)C`, the compound was called inactive in assay [1], in [2], in assay [9], in assay [3], in assay [4] and in assay [5]. For the same compound, the result in assay [6] was inactive.
For the compound `CN(C)c1ccc(C(=N)c2ccc(N(C)C)cc2)cc1`, the result in assay [1], in [8], in assay [2], in [9], in assay [4] and in assay [5] was inactive. For the same compound, the result in assay [6] was inactive. Also, the AC50 in assay [3] was 106 µM (active).
With `C1=Cc2ccccc2C1`, the compound was classed as inactive in [1], in assay [8], in [2], in [9], in assay [5] and in assay [6].
In the case of `CC=CC(F)(F)C(F)(F)C(F)(F)F`, the result in assay [1], in assay [8], in assay [9], in assay [3], in assay [4] and in assay [5] was inactive. Besides, the call in [6] was inactive.
Consider `CCCNC(=O)NS(=O)(=O)c1ccc(Cl)cc1`, for which the outcome in assay [1], in assay [9], in assay [3], in [5] and in assay [6] was inactive.
On to `CC(C)=CCC/C(C)=C\C#N`, for which the result in [1], in assay [8], in assay [2], in assay [9], in assay [3] and in assay [5] was inactive. Besides, the compound was called inactive in [6].
With `Cc1ccc(N/N=c2\c(=O)cc/c(=N/Nc3ccc(S(=O)(=O)O)cc3)c2=O)c(C)c1`, the compound was classed as inactive in [1], in assay [3], in assay [5] and in assay [6].
Regarding `Cc1ccccc1C`, the call in assay [1], in assay [8], in assay [2], in assay [9], in assay [3] and in assay [4] was inactive. In addition, the compound was classed as inactive in assay [5] and in assay [6].
`CC1=CC[C@H]2C[C@@H]1C2(C)C`: the outcome in assay [1], in [8], in assay [3], in assay [4], in assay [5] and in assay [6] was inactive.
With `Cc1ccc2c(c1)C(=O)c1ccccc1C2=O`, the outcome in assay [1], in [8], in assay [2], in assay [9], in assay [3] and in assay [4] was inactive. Also, in assay [6], the compound was called inactive.
For the compound `OC1CCCC1`, the compound was classed as inactive in assay [8], in [9], in [3], in assay [4], in assay [5] and in assay [6].
With `CC(C)=CCC[C@H](C)CCO`, the result in assay [8], in assay [9], in assay [4], in assay [5] and in [6] was inactive.
In the case of `[Cl][Bi]([Cl])([c]1ccccc1)([c]1ccccc1)[c]1ccccc1`, the compound was classed as inactive in assay [8], in [3], in assay [4], in assay [5] and in assay [6].
As to `O=CC1CC1`, the result in assay [1], in [3], in assay [5] and in assay [6] was inactive.
As to `[Cl][Nd]([Cl])[Cl]`, the call in assay [8], in [2], in assay [3], in assay [4] and in assay [6] was inactive.
For `CCC(C)C=O` (centres undefined), the compound was classed as inactive in assay [1], in assay [4], in assay [5] and in [6].
